Measurements taken from PubChem BioAssay (NCI).
Where “and” joins values, the source holds several entries; their conditions need not be identical. Equal entries are not always repeated. This is part of a sample that, as a whole, favours compounds with a hit. Of some 83,000 tested, about 20% had one in any assay.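 Negative percent growth values reflect cell death: -40 means 40% of the cells present at the start died, and -100 means all died.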 Calls of active or inactive are those of the source. The calls were made as follows: active = growth percent below 10; inactive = the rest.

What was measured:
Test in all cases: NCI-60 one-dose screen, 48 h (100 = growth as untreated, 0 = no growth, -100 = all killed)
Settings in all cases: 10 µM unless noted
SK-MEL-2 melanoma = system: SK-MEL-2 melanoma
EKVX NSCLC = system: EKVX NSCLC
SN12C renal = system: SN12C renal
UO-31 renal = system: UO-31 renal
TK-10 renal = system: TK-10 renal
ACHN renal = system: ACHN renal
CAKI-1 renal = system: CAKI-1 renal
A498 renal = system: A498 renal
CCRF-CEM leukemia = system: CCRF-CEM leukemia
MOLT-4 leukemia = system: MOLT-4 leukemia
SR leukemia = system: SR leukemia
RPMI-8226 leukemia = system: RPMI-8226 leukemia
OVCAR-8 ovarian = system: OVCAR-8 ovarian
OVCAR-5 ovarian = system: OVCAR-5 ovarian
OVCAR-4 ovarian = system: OVCAR-4 ovarian
SK-OV-3 ovarian = system: SK-OV-3 ovarian
IGROV1 ovarian = system: IGROV1 ovarian
OVCAR-3 ovarian = system: OVCAR-3 ovarian
HS 578T breast = system: HS 578T breast
NCI/ADR-RES ovarian = system: NCI/ADR-RES ovarian

Row | SMILES | growth (SK-MEL-2 melanoma) | growth (EKVX NSCLC) | growth (SN12C renal) | growth (UO-31 renal) | growth (TK-10 renal) | growth (ACHN renal) | growth (CAKI-1 renal) | growth (A498 renal) | growth (CCRF-CEM leukemia) | growth (MOLT-4 leukemia) | growth (SR leukemia) | growth (RPMI-8226 leukemia) | growth (OVCAR-8 ovarian) | growth (OVCAR-5 ovarian) | growth (OVCAR-4 ovarian) | growth (SK-OV-3 ovarian) | growth (IGROV1 ovarian) | growth (OVCAR-3 ovarian) | growth (HS 578T breast) | growth (NCI/ADR-RES ovarian)
1 | CC(C)(C)c1cc(NC(=O)Nc2ccc(-c3cn4c(n3)sc3cc(OCCN5CCOCC5)ccc34)cc2)no1 | 10.8% (inactive) | 47.6% (inactive) and 68.4% (inactive) | 15.6% (inactive) and 19.3% (inactive) | 10.7% (inactive) and 28.2% (inactive) | 24.2% (inactive) and 45% (inactive) | 12.4% (inactive) and 26.7% (inactive) | 30.4% (inactive) and 13.4% (inactive) | 8.16% (active) and 37.7% (inactive) | 18.7% (inactive) and 20% (inactive) | 1.69% (active) and 40% (inactive) | 9.24% (active) and 1.25% (active) | -11% (active) and 22.8% (inactive) | 13.2% (inactive) and -9.65% (active) | 56% (inactive) and 60.8% (inactive) | 59.3% (inactive) and 3.54% (active) | 45.4% (inactive) and 27.9% (inactive) | 48.3% (inactive) and 37.5% (inactive) | -43.2% (active) and 38.5% (inactive) | -2.54% (active) | 51.5% (inactive) and 23.2% (inactive)
2 | COc1cc(/C=C/C(=O)c2ccc(NC(=O)CSc3nnc(-c4cc(-c5ccccc5)nc5ccccc45)n3-c3ccccc3)cc2)cc(OC)c1OC | 100% (inactive) | 84.9% (inactive) | 83.8% (inactive) | 87.7% (inactive) | 109% (inactive) | 78.6% (inactive) | 72.4% (inactive) | 87.8% (inactive) | 84.2% (inactive) | 52.7% (inactive) | 58% (inactive) | 72.3% (inactive) | 86.9% (inactive) | 93.6% (inactive) | 103% (inactive) | 101% (inactive) | 110% (inactive) | 98.5% (inactive) | 90.4% (inactive) | 86.7% (inactive)
3 | CCCCCCCCn1ccc2cc(NC(=O)CN3CCN(c4nc(C)cc(N5CCCCC5)n4)CC3)ccc21 | 114% (inactive) | 79.4% (inactive) | 91.9% (inactive) | 58.4% (inactive) | 98.5% (inactive) | 91.7% (inactive) | 86.8% (inactive) | 104% (inactive) | -43.6% (active) | 0.667% (active) | 53.3% (inactive) | 59.9% (inactive) | 90.2% (inactive) | 103% (inactive) | 82.7% (inactive) | 98.8% (inactive) | 73.9% (inactive) | 94.4% (inactive) | 91.5% (inactive) | 85.8% (inactive)
4 | C=CCOc1ccc(/C=C2\SC(=S)N(CCc3ccc(O)cc3)C2=O)cc1 | 106% (inactive) | 91.4% (inactive) | 84.4% (inactive) | 61.3% (inactive) | 106% (inactive) | 94% (inactive) | 71.2% (inactive) | 65.6% (inactive) | 5.72% (active) | 40.4% (inactive) | 38.6% (inactive) | 76.8% (inactive) | 97.5% (inactive) | 110% (inactive) | 86.5% (inactive) | 115% (inactive) | 59.4% (inactive) | 100% (inactive) | 95% (inactive) | 98.9% (inactive)
5 | Cn1cc(-c2nonc2-c2cn(C)c3ccc(Br)cc23)c2ccccc21 | 33.5% (inactive) | 48.6% (inactive) | 37.1% (inactive) | 32.3% (inactive) | 60.7% (inactive) | 33.5% (inactive) | 25.8% (inactive) | -5.37% (active) | 15.5% (inactive) | 27.2% (inactive) | 11.1% (inactive) | 29.6% (inactive) | 36.8% (inactive) | 58.1% (inactive) | 55.5% (inactive) | 37.9% (inactive) | 45.6% (inactive) | 3.66% (active) | -1.89% (active) | 21% (inactive)
6 | O=C(NCc1cccnc1)/C(=C\c1ccc(Br)cc1)S(=O)(=O)c1ccccc1 | -44% (active) | 11.1% (inactive) | -30.2% (active) | 10.7% (inactive) | -59.4% (active) | -15.3% (active) | -2.88% (active) | -20.4% (active) | 25.2% (inactive) | 64.1% (inactive) | 55.9% (inactive) | 26.7% (inactive) | 3.01% (active) | -41.3% (active) | 0.235% (active) | 10.2% (inactive) | -11.3% (active) | -96.7% (active) | 14.9% (inactive) | 2.59% (active)
7 | COc1cc(/C=N/NC(=O)CCN2c3ccccc3Sc3ccccc32)cc(OC)c1OC | 98.4% (inactive) | 72.7% (inactive) | 76.8% (inactive) | 63.7% (inactive) | 110% (inactive) | 76% (inactive) | 67.1% (inactive) | 61.1% (inactive) | 73.9% (inactive) | 71.5% (inactive) | 72% (inactive) | 54.7% (inactive) | 86.5% (inactive) | 89% (inactive) | 68.3% (inactive) | 105% (inactive) | 91.2% (inactive) | 99.5% (inactive) | 93.7% (inactive) | 87.6% (inactive)
8 | CCOC(=O)c1ccc(Nc2ncnc3c2cnn3-c2cccc(F)c2)cc1 | 114% (inactive) | 97.5% (inactive) | 95% (inactive) | 72.1% (inactive) | 115% (inactive) | 96.5% (inactive) | 84.8% (inactive) | 99% (inactive) | 95.6% (inactive) | 99.2% (inactive) | 94.7% (inactive) | 99.5% (inactive) | 98.3% (inactive) | 97.1% (inactive) | 99.7% (inactive) | 120% (inactive) | 98.7% (inactive) | 112% (inactive) | 95.9% (inactive) | 103% (inactive)
9 | COc1ccc(/C=C/C(=O)c2cc3c(N)c(C(=O)Nc4ccccc4)sc3nc2C)cc1 | 53.1% (inactive) | 47% (inactive) | 12.5% (inactive) | 35.2% (inactive) | 36.9% (inactive) | 31.4% (inactive) | 23.1% (inactive) | 18.6% (inactive) | 16.3% (inactive) | 30.9% (inactive) | 23.4% (inactive) | -13.3% (active) | 3.29% (active) | 39.3% (inactive) | 49.3% (inactive) | 33% (inactive) | 31% (inactive) | -16.6% (active) | 14.6% (inactive) | 2.9% (active)
10 | COc1ccc(-c2cc3cnc4ccccc4c3oc2=O)cc1 | 120% (inactive) | 101% (inactive) | 100% (inactive) | 88.7% (inactive) | 99.2% (inactive) | 106% (inactive) | 89.7% (inactive) | 93.1% (inactive) | 89% (inactive) | 104% (inactive) | 74.6% (inactive) | 102% (inactive) | 105% (inactive) | 101% (inactive) | 103% (inactive) | 93.9% (inactive) | 106% (inactive) | 106% (inactive) | 100% (inactive) | 102% (inactive)
11 | Cn1ccnc1CN1CCSC(C(=O)Nc2ccccc2)C1 (stereo not given) | 102% (inactive) | 106% (inactive) | 91.4% (inactive) | 89.2% (inactive) | 101% (inactive) | 93.2% (inactive) | 89.2% (inactive) | 97% (inactive) | 80.9% (inactive) | 94.3% (inactive) | 96.8% (inactive) | 88.5% (inactive) | 95.5% (inactive) | 83.1% (inactive) | 90.7% (inactive) | 98.7% (inactive) | 94.5% (inactive) | 102% (inactive) | 95.9% (inactive) | 92.7% (inactive)
12 | O=c1cc(N/N=C/c2ccc(F)cc2)c2cc(Cl)ccc2[nH]1 | 77.2% (inactive) | 74.2% (inactive) | 92.3% (inactive) | 79% (inactive) | 91.5% (inactive) | 91.1% (inactive) | 99% (inactive) | 90.5% (inactive) | -13.2% (active) | -15.8% (active) | 4.1% (active) | -43.8% (active) | 93.6% (inactive) | 88.4% (inactive) | 92.9% (inactive) | 84.9% (inactive) | 107% (inactive) | 100% (inactive) | 121% (inactive) | 105% (inactive)
13 | COc1ccc2c(O)c(/C=C3\N=Nc4nc(C)ccc43)oc2c1CC1CCNCC1 | 95.5% (inactive) | 63.4% (inactive) | 60.3% (inactive) | 70.6% (inactive) | 79.1% (inactive) | 69.2% (inactive) | 83.1% (inactive) | 44.7% (inactive) | 63.3% (inactive) | 48.1% (inactive) | -27.5% (active) | 96.7% (inactive) | 68.4% (inactive) | 65% (inactive) | 74.2% (inactive) | 80.8% (inactive) | 60.8% (inactive) | 83.8% (inactive) | 57.9% (inactive) | 104% (inactive)
14 | CC12OC(CC(O)C1O)n1c3ccccc3c3c4c(c5c6ccccc6n2c5c31)C(=O)N(CCN1CCOCC1)C4=O (stereo not given) | 12.6% (inactive) | 32% (inactive) | 10.3% (inactive) | -9.86% (active) | -11.1% (active) | -59.7% (active) | 2.22% (active) | -15.3% (active) | 16.4% (inactive) | 3.59% (active) | 1.71% (active) | 6.35% (active) | 17% (inactive) | 24.7% (inactive) | 22.9% (inactive) | -8.93% (active) | 5.73% (active) | 20.8% (inactive) | 23.1% (inactive) | 15.4% (inactive)
